# Source: PubChem BioAssay (NCI)
# This is part of a sample that, as a whole, favours compounds with a hit. Of some 83,000 tested, about 20% had one in any assay.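 For each line, cells grew in 96-well plates with the test compound present at a single concentration for 48 hours.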 Values without a mark were called inactive. The source made the active and inactive calls. Rule for the calls: active = growth percent below 10; inactive = the rest.
# Experiments:
# Experiment in all cases: NCI-60 one-dose screen, 48 h (100 = growth as untreated, 0 = no growth, -100 = all killed)
# Settings in all cases: 10 µM unless noted
# T-47D breast = test system: T-47D breast
# BT-549 breast = test system: BT-549 breast
# MDA-MB-435 melanoma = test system: MDA-MB-435 melanoma
# SW-620 colon = test system: SW-620 colon
# MCF7 breast = test system: MCF7 breast
# HCT-116 colon = test system: HCT-116 colon
# HCC-2998 colon = test system: HCC-2998 colon
# KM12 colon = test system: KM12 colon
SMILES,growth (T-47D breast),growth (BT-549 breast),growth (MDA-MB-435 melanoma),growth (SW-620 colon),growth (MCF7 breast),growth (HCT-116 colon),growth (HCC-2998 colon),growth (KM12 colon)
COc1ccc(NC(=O)Nc2ccc3c(ccn3C(=O)c3cccc(F)c3)c2)cc1,75.9%,76.2%,74.9%,60.2%,60.4%,45.8%,86.8%,53%
CNC(=O)c1cc(N2CCc3cc(NC(=O)Nc4ccc(Cl)c(C(F)(F)F)c4)ccc32)ccn1,49.2%,72.3%,53.3%,88.2%,29.8%,39.4%,53.7%,17%
COc1ccc(NC2=C(Cl)C(=O)c3nc(C)ccc3C2=O)cc1OC,14.9%,126%,-67.2% (active),72.2%,59%,55.8%,104%,98.2%
CN1CCN(Cc2ccc(NC(=O)c3cncc(C#Cc4cnc5ccc(OCC6(C)COC6)nn45)c3)cc2C(F)(F)F)CC1,-49.9% (active),-62% (active),-90.9% (active),-44.8% (active),-76% (active),-75.5% (active),-89.6% (active),-82.1% (active)
CC1(C)CC[C@]2(C(=O)N3CCOCC3)CC[C@]3(C)C(=CC[C@@H]4[C@@]5(C)C/C(=C/c6ccccn6)C(=O)C(C)(C)[C@@H]5CC[C@]43C)[C@@H]2C1,53.4%,70%,68.6%,69.6%,44%,34.9%,81.4%,72.4%
CN1CCC(n2cc(Nc3ncc4c(=O)n(-c5c(Cl)cccc5Cl)cc(Br)c4n3)cn2)CC1,37%,57.5%,5.4% (active),20.5%,18.7%,5.66% (active),31%,14.8%
Cc1cc(C)cc(C(=O)Nc2cccc(C#Cc3cccc4[nH]nc(N)c34)c2)c1,39.4%,115%,2.35% (active),38.6%,38.1%,43.2%,57.7%,12.6%
NS(=O)(=O)c1ccc(-n2cc(CN3CCNCC3)nn2)cc1,107%,110%,106%,109%,98.9%,107%,101%,105%
Nc1nc(-c2cccc([N+](=O)[O-])c2)c(N=Nc2ccc([N+](=O)[O-])cc2Cl)s1,4.47% (active),-24.9% (active),6.11% (active),13%,2.17% (active),0.397% (active),12.9%,2.86% (active)
Nc1ncc(-c2ccc3ncnc(N4CCc5cc(F)c(F)cc54)c3c2)cn1,4.14% (active),12.3%,30.2%,54.4%,14.4%,28.9%,31.9%,45.3%
C=CCn1c(-c2nc3ccc(C(=C(C#N)C#N)c4ccccc4)cc3[nH]2)cc2cc(Br)ccc21,43%,71.3%,75.2%,61.2%,0.939% (active),27.4%,61.2%,34.1%
Cc1ccc(CSc2nc(-c3ccc(Cl)cc3)c(C#N)c(N3CCOCC3)n2)cc1,79%,115%,94.8%,96%,88.6%,90%,104%,96.5%
COc1ccccc1-n1cc(C#N)c(N)c1C(=O)c1ccc(Cl)cc1,88.3%,92.7%,-16.7% (active),40.8%,32.3%,63.5%,68.2%,58.2%
Cc1cc(C)n(C(=O)c2sc(=S)n(-c3ccccc3)c2N=Nc2c(N)n[nH]c2N)n1,117%,107%,104%,102%,96.7%,100%,110%,107%
COc1ccc(C(=O)Nc2ncc(Cc3ccccc3Cl)s2)cc1,34.3%,54.8%,-5.1% (active),25.3%,14.3%,7.77% (active),6.97% (active),9.41% (active)
NC(N)=Nc1ccc(Oc2cccc(Nc3ccc(Cl)cc3)c2)cn1,26.1%,65.7%,14.3%,-71.8% (active),-76.7% (active),-73.4% (active),-89.1% (active),-92.6% (active)
COc1cc(-c2nc(SCCC(C)C)nc(NNC(=O)c3ccncc3)c2C#N)cc(OC)c1OC,43%,104%,90.1%,110%,74.7%,84.5%,92.1%,86.5%
CCOC(=O)c1c(N)c(C#N)cn1-c1cc(OC)c(OC)c(OC)c1,112%,107%,103%,98.8%,91.1%,113%,115%,108%
CN1CCN(Cc2ccc(NC(=O)c3cncc(C#Cc4cnn5cccnc45)c3)cc2C(F)(F)F)CC1,54.2%,47.1%,3.16% (active),0.2% (active),-2.5% (active),4.34% (active),12.7%,2.87% (active)
N/C(=N\C(N)=N\c1nc2ccccc2s1)c1cccc(F)c1,74.6% [5 µM],96.7% [5 µM],104% [5 µM],97.2% [5 µM],85.8% [5 µM],89.3% [5 µM],112% [5 µM],99.9% [5 µM]
CCCC(=O)NC(c1cccnc1)c1cc(C(C)(C)C)c2cccnc2c1O (configuration not stated),24.1%,24.8%,30.2%,34.2%,10.9%,21.7%,51.4%,18.8%
Cc1cc2nc(C(Cl)Cl)nc(-c3cccs3)n2n1,30.6%,74.1%,26.3%,10.9%,12.1%,12.2%,-54.4% (active),-26.4% (active)
O=C(Nc1nonc1-c1ccccc1)c1ccc(C(F)(F)F)cc1,76%,85.5%,82.7%,94.6%,72.3%,86.2%,101%,97.4%
Cc1cccc2c3c(sc12)C(c1ccc(Cl)cc1)c1c(nc(CC(=O)Nc2ccccc2)[nH]c1=O)O3 (configuration not stated),47.9%,77.1%,9.37% (active),40.9%,38.1%,37.7%,85.7%,37.7%
COc1ccccc1-n1cc(C#N)c(N)c1C(=O)c1ccc(Br)cc1,60%,88.9%,3.09% (active),38.7%,33.5%,58.8%,71%,39.3%
O=C(Cn1cc[n+](CC(=O)c2ccc(-c3ccccc3)cc2)c1)Nc1cccc2cccnc12,40.4%,57.4%,79.3%,85%,51.4%,72.4%,51.7%,31.6%
C=CCn1c(SCC(=O)Nc2ccc(C(=O)/C=C/c3ccc(C)cc3)cc2)nnc1-c1c[nH]c2ccccc12,70%,107%,96.7%,96.9%,20.2%,-2.08% (active),102%,96.6%
COc1cc2nc(Cl)nc(Nc3cccc(C4=Nc5c(N)nc(N)nc5NC(c5ccccc5)C4)c3)c2cc1OC (configuration not stated),67.5%,81.6%,101%,85.4%,70.5%,74.6%,94.3%,78.3%
CC(C)c1ccc(NCc2cn(-c3ccc(C(=O)O)cc3)nc2-c2cc(C(F)(F)F)cc(C(F)(F)F)c2)cc1,71%,102%,91%,86.8%,75.3%,84%,97%,82.5%
